In PubChem BioAssay AID1159580 (chemical genetic matrix, 2015):
The campaign covered roughly 5,500 compounds. About 2,000 (36%) were called active. Another 18% or so got no clear call; they are omitted. Rule as the data show it: active = normalized growth mostly below about 0.91 (no sharp cut-off); inconclusive = no clear call, values can overlap the other calls; inactive = mostly above about 0.92. The list shows a part of the results.

Assay: chemical genetic growth profiling, strain panel (AID 1159580);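 also: tested at 20 µM; growth read once vehicle control cultures reached saturation at 30 °C; 1 = growth at the plate median or of vehicle wells; lower values mean less growth of the strain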
Conditions: growth OD
[1] = S. cerevisiae deletion strains, locus YHR030C, strain SLT2, hits give low values
[2] = S. cerevisiae deletion strains, locus YHR079C, strain IRE1, hits give low values
[3] = S. cerevisiae deletion strains, locus YJL095W, strain BCK1, hits give low values
[4] = S. cerevisiae deletion strains, locus YJR066W, strain TOR1, hits give low values
[5] = S. cerevisiae deletion strains, locus YLR113W, strain HOG1, hits give low values
[6] = S. cerevisiae deletion strains, locus YNL183C, strain NPR1, hits give low values
[7] = S. cerevisiae deletion strains, locus YOR231W, strain MKK1, hits give low values
[8] = S. cerevisiae deletion strains, locus YPL256C, strain CLN2, hits give low values

Measured: normalized growth

Clc1ccc2c(c1)CCc1cccnc1C2=C1CCNCC1
inactive: [1] 0.968 | [2] 0.986 | [3] 1.04 | [4] 0.932 | [5] 1.03 | [6] 0.965 | [7] 0.992 | [8] 0.972

O=C1CCCCC/C=C/CCCCCCCCO1
inactive: S. cerevisiae deletion strains, locus YAL013W, strain DEP1, hits give low values 0.986 | S. cerevisiae deletion strains, locus YBR021W, strain FUR4, hits give low values 1.01 | S. cerevisiae deletion strains, locus YBR229C, strain ROT2, hits give low values 1 | S. cerevisiae deletion strains, locus YCL029C, strain bik1, hits give low values 1 | S. cerevisiae deletion strains, locus YDL035C, strain GPR1, hits give low values 0.988 | S. cerevisiae deletion strains, locus YDL074C, strain BRE1, hits give low values 0.949 | S. cerevisiae deletion strains, locus YDL101C, strain DUN1, hits give low values 0.994 | S. cerevisiae deletion strains, locus YDL134C, strain PPH21, hits give low values 0.999 | S. cerevisiae deletion strains, locus YDL185W, strain tfp1, hits give low values 0.999 | S. cerevisiae deletion strains, locus YDL192W, strain arf1, hits give low values 0.997 | S. cerevisiae deletion strains, locus YDR101C, strain arx1, hits give low values 0.979 | S. cerevisiae deletion strains, locus YDR150W, strain NUM1, hits give low values 1.01 | S. cerevisiae deletion strains, locus YDR162C, strain NBP2, hits give low values 1 | S. cerevisiae deletion strains, locus YDR318W, strain mcm21, hits give low values 0.985 | S. cerevisiae deletion strains, locus YDR388W, hits give low values 0.99 | S. cerevisiae deletion strains, locus YDR502C, strain sam2, hits give low values 0.969 | S. cerevisiae deletion strains, locus YEL061C, strain CIN8, hits give low values 0.999 | S. cerevisiae deletion strains, locus YER110C, hits give low values 0.992 | S. cerevisiae deletion strains, locus YER155C, strain BEM2, hits give low values 1 | S. cerevisiae deletion strains, locus YER167W, strain BCK2, hits give low values 0.974 | S. cerevisiae deletion strains, locus YGL078C, strain dbp3, hits give low values 1 | S. cerevisiae deletion strains, locus YGL086W, strain mad1, hits give low values 0.988 | S. cerevisiae deletion strains, locus YGL248W, strain PDE1, hits give low values 1 | S. cerevisiae deletion strains, locus YGR078C, strain PAC10, hits give low values 0.946 | S. cerevisiae deletion strains, locus YGR135W, strain pre9, hits give low values 0.956 | S. cerevisiae deletion strains, locus YGR229C, strain SMI1, hits give low values 0.893 | S. cerevisiae deletion strains, locus YGR252W, strain gcn5, hits give low values 0.999 | [1] 0.999 | S. cerevisiae deletion strains, locus YHR079C, strain IRE1 (second series), hits give low values 0.995 | S. cerevisiae deletion strains, locus YHR094C, strain hxt1, hits give low values 0.997 | S. cerevisiae deletion strains, locus YHR129C, strain ARP1, hits give low values 0.988 | S. cerevisiae deletion strains, locus YHR200W, strain rpn10, hits give low values 1 | S. cerevisiae deletion strains, locus YIL066C, strain RNR3, hits give low values 0.985 | S. cerevisiae deletion strains, locus YIL073C, strain SPO22, hits give low values 1.01 | S. cerevisiae deletion strains, locus YIL125W, strain kgd1, hits give low values 0.985 | S. cerevisiae deletion strains, locus YIR030C, strain dcg1, hits give low values 1 | [3] 0.924 | S. cerevisiae deletion strains, locus YJL134W, strain LCB3, hits give low values 1 | S. cerevisiae deletion strains, locus YJL168C, strain set2, hits give low values 0.988 | S. cerevisiae deletion strains, locus YJL187C, strain SWE1 (second series), hits give low values 1 | S. cerevisiae deletion strains, locus YJR043C, strain POL32, hits give low values 0.953 | S. cerevisiae deletion strains, locus YJR075W, strain HOC1, hits give low values 0.944 | S. cerevisiae deletion strains, locus YKL009W, strain mrt4, hits give low values 1.01 | S. cerevisiae deletion strains, locus YKL068W, hits give low values 1 | S. cerevisiae deletion strains, locus YKL085W, strain MDH1 (second series), hits give low values 1.01 | S. cerevisiae deletion strains, locus YKL085W, strain MDH1, hits give low values 1.01 | S. cerevisiae deletion strains, locus YKL190W, strain CNB1, hits give low values 1 | S. cerevisiae deletion strains, locus YKR001C, strain vps1, hits give low values 0.948 | S. cerevisiae deletion strains, locus YLR039C, strain RIC1, hits give low values 0.869 | S. cerevisiae deletion strains, locus YLR058C, strain SHM2, hits give low values 1 | S. cerevisiae deletion strains, locus YLR102C, strain apc9, hits give low values 0.997 | S. cerevisiae deletion strains, locus YLR262C, strain YPT6, hits give low values 0.859 | S. cerevisiae deletion strains, locus YLR268W, strain sec22, hits give low values 0.975 | S. cerevisiae deletion strains, locus YLR330W, strain CHS5, hits give low values 1.01 | S. cerevisiae deletion strains, locus YLR342W, strain FKS1 (second series), hits give low values 0.968 | S. cerevisiae deletion strains, locus YLR371W, strain rom2, hits give low values 0.999 | S. cerevisiae deletion strains, locus YLR418C, strain cdc73, hits give low values 0.848 | S. cerevisiae deletion strains, locus YML016C, strain PPZ1, hits give low values 1.01 | S. cerevisiae deletion strains, locus YML032C, strain rad52, hits give low values 0.983 | S. cerevisiae deletion strains, locus YML124C, strain tub3, hits give low values 0.995 | S. cerevisiae deletion strains, locus YMR078C, strain ctf18, hits give low values 0.99 | S. cerevisiae deletion strains, locus YMR223W, strain ubp8, hits give low values 0.973 | S. cerevisiae deletion strains, locus YMR263W, strain SAP30, hits give low values 0.97 | S. cerevisiae deletion strains, locus YMR307W, strain GAS1, hits give low values 0.898 | S. cerevisiae deletion strains, locus YNL067W, strain RPL9B, hits give low values 1.01 | S. cerevisiae deletion strains, locus YNL128W, strain TEP1, hits give low values 0.978 | S. cerevisiae deletion strains, locus YNL153C, strain GIM3, hits give low values 0.972 | S. cerevisiae deletion strains, locus YNL233W, strain BNI4, hits give low values 0.943 | S. cerevisiae deletion strains, locus YNL250W, strain rad50, hits give low values 0.99 | S. cerevisiae deletion strains, locus YNL271C, strain bni1, hits give low values 0.991 | S. cerevisiae deletion strains, locus YNL298W, strain CLA4, hits give low values 0.993 | S. cerevisiae deletion strains, locus YNL307C, strain MCK1, hits give low values 0.958 | S. cerevisiae deletion strains, locus YNL322C, strain KRE1, hits give low values 1 | S. cerevisiae deletion strains, locus YNR052C, strain pop2, hits give low values 1.01 | S. cerevisiae deletion strains, locus YOL006C, strain TOP1, hits give low values 0.936 | S. cerevisiae deletion strains, locus YOL012C, strain htz1 0.561 | S. cerevisiae deletion strains, locus YOL147C, strain pex11, hits give low values 1.01 | S. cerevisiae deletion strains, locus YOR061W, strain CKA2, hits give low values 1.01 | S. cerevisiae deletion strains, locus YOR069W, strain VPS5, hits give low values 1 | S. cerevisiae deletion strains, locus YOR136W, strain idh2, hits give low values 0.992 | S. cerevisiae deletion strains, locus YOR144C, strain elg1, hits give low values 1 | S. cerevisiae deletion strains, locus YOR184W, strain ser1, hits give low values 0.955 | S. cerevisiae deletion strains, locus YOR316C, strain cot1, hits give low values 0.999 | S. cerevisiae deletion strains, locus YPL055C, strain LGE1, hits give low values 0.996 | S. cerevisiae deletion strains, locus YPL241C, strain CIN2, hits give low values 1.01 | S. cerevisiae deletion strains, locus YPR119W, strain clb2, hits give low values 0.994 | S. cerevisiae deletion strains, locus YPR141C, strain kar3, hits give low values 0.991 | S. cerevisiae deletion strains, locus YPR163C, strain tif3, hits give low values 1.01 | S. cerevisiae deletion strains, locus YPR167C, strain met16, hits give low values 1 | S. cerevisiae deletion strains, strain wtn01, hits give low values 0.96 | S. cerevisiae strains, strain wild type, hits give low values 0.97

COC(=O)[C@@H]1C[C@H](OC(C)=O)C(=O)[C@H]2[C@@]1(C)CC[C@H]1C(=O)O[C@H](c3ccoc3)C[C@]21C
inactive: [1] 1 | [2] 0.994 | [3] 1 | [4] 0.936 | [5] 1.03 | [6] 0.957 | [7] 0.985 | [8] 1.01
